# Test results: the supplement of paper PMC8728848
# This is one part of a sample in which the strongest signals are shown more often than they occur.
# Key:
# Assay in all cases: glycan array binding signal (z-score within array); higher = stronger binding
# Conditions in all cases: glycan notation: IUPAC condensed, linker removed; mutation: R201A
# Fuc(a1-2)Gal = molecular target: Fuc(a1-2)Gal
# In short: (§1)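 Glycan array binding is given as a within-array Z-score, which can be read as non-binding when negative. The arrays, 3228 of them, came from the Consortium for Functional Glycomics database and were retained only where the protein sequence was available. Z-scores were averaged across arrays of the same protein sequence at different concentrations or buffers and across linkers.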
# [1] = molecular target: Fuc(a1-2)Gal(b1-3)GalNAc(b1-3)Gal(a1-4)Gal(b1-4)Glc
# In short: as §1
# [2] = molecular target: Fuc(a1-2)Gal(b1-3)GalNAc(b1-4)[Neu5Ac(a2-3)]Gal(b1-4)Glc
# In short: as §1
# Fuc(a1-2)Gal(b1-4)Glc = molecular target: Fuc(a1-2)Gal(b1-4)Glc
# In short: as §1
# [3] = molecular target: Fuc(a1-2)[Gal(a1-3)]Gal(b1-3)GlcNAc
# In short: as §1
# [4] = molecular target: Fuc(a1-2)[Gal(a1-3)]Gal(b1-4)GlcNAc(b1-2)Man(a1-3)[Fuc(a1-2)[Gal(a1-3)]Gal(b1-4)GlcNAc(b1-2)Man(a1-6)]Man(b1-4)GlcNAc(b1-4)GlcNAc
# In short: as §1
# [5] = molecular target: Fuc(a1-2)[Gal(a1-3)]Gal(b1-4)GlcNAc(b1-3)[Fuc(a1-2)[Gal(a1-3)]Gal(b1-4)GlcNAc(b1-6)]GalNAc
# In short: as §1
# [6] = molecular target: Fuc(a1-2)[Gal(a1-3)]Gal(b1-4)GlcNAc(b1-6)GalNAc
# In short: as §1
# [7] = molecular target: Fuc(a1-2)[GalNAc(a1-3)]Gal(b1-4)GlcNAc(b1-2)Man(a1-3)[Fuc(a1-2)[GalNAc(a1-3)]Gal(b1-4)GlcNAc(b1-2)Man(a1-6)]Man(b1-4)GlcNAc(b1-4)[Fuc(a1-6)]GlcNAc
# In short: as §1
# [8] = molecular target: Fuc(a1-2)[GalNAc(a1-3)]Gal(b1-4)GlcNAc(b1-3)Gal(b1-4)GlcNAc(b1-3)Gal(b1-4)GlcNAc
# In short: as §1
# [9] = molecular target: Fuc(a1-3)[Gal(b1-4)]GlcNAc(b1-2)Man(a1-3)[Fuc(a1-3)[Gal(b1-4)]GlcNAc(b1-2)Man(a1-6)]Man(b1-4)GlcNAc(b1-4)[Fuc(a1-6)]GlcNAc
# In short: as §1
# [10] = molecular target: Fuc(a1-3)[Gal3S(b1-4)]GlcNAc
# In short: as §1
# Fuc(a1-4)GlcNAc = molecular target: Fuc(a1-4)GlcNAc
# In short: as §1
# Gal(a1-3)Gal(b1-4)GlcNAc = molecular target: Gal(a1-3)Gal(b1-4)GlcNAc
# In short: as §1
# [11] = molecular target: Gal(a1-3)Gal(b1-4)[Fuc(a1-3)]GlcNAc(b1-2)Man(a1-3)[Gal(a1-3)Gal(b1-4)[Fuc(a1-3)]GlcNAc(b1-2)Man(a1-6)]Man(b1-4)GlcNAc(b1-4)GlcNAc
# In short: as §1
# [12] = molecular target: Gal(a1-4)Gal(b1-4)GlcNAc(b1-3)Gal(b1-4)Glc
# In short: as §1
# [13] = molecular target: Gal(b1-3)GlcNAc(b1-2)Man(a1-3)[Gal(b1-3)GlcNAc(b1-2)Man(a1-6)]Man(b1-4)GlcNAc(b1-4)[Fuc(a1-6)]GlcNAc
# In short: as §1
# [14] = molecular target: Gal(b1-3)GlcNAc(b1-2)Man(a1-3)[GlcNAc(b1-4)][Gal(b1-3)GlcNAc(b1-2)Man(a1-6)]Man(b1-4)GlcNAc(b1-4)GlcNAc
# In short: as §1
# [15] = molecular target: Gal(b1-4)GlcNAc(b1-3)Gal(b1-3)GalNAc
# In short: as §1
# [16] = molecular target: Gal(b1-4)GlcNAc(b1-3)Gal(b1-4)Glc
# In short: as §1
# [17] = molecular target: Gal(b1-4)GlcNAc(b1-3)Gal(b1-4)GlcNAc(b1-3)Gal(b1-4)GlcNAc(b1-3)Gal(b1-4)GlcNAc(b1-3)Gal(b1-4)GlcNAc(b1-2)Man(a1-3)[Gal(b1-4)GlcNAc(b1-3)Gal(b1-4)GlcNAc(b1-3)Gal(b1-4)GlcNAc(b1-3)Gal(b1-4)GlcNAc(b1-3)Gal(b1-4)GlcNAc(b1-2)Man(a1-6)]Man(b1-4)GlcNAc(b1-4)GlcNAc
# In short: as §1
# [18] = molecular target: Gal(b1-4)GlcNAc(b1-3)Gal(b1-4)GlcNAc(b1-3)Gal(b1-4)GlcNAc(b1-3)Gal(b1-4)GlcNAc(b1-3)Gal(b1-4)GlcNAc(b1-3)Gal(b1-4)GlcNAc(b1-2)Man(a1-3)[Gal(b1-4)GlcNAc(b1-3)Gal(b1-4)GlcNAc(b1-3)Gal(b1-4)GlcNAc(b1-3)Gal(b1-4)GlcNAc(b1-3)Gal(b1-4)GlcNAc(b1-3)Gal(b1-4)GlcNAc(b1-2)Man(a1-6)]Man(b1-4)GlcNAc(b1-4)GlcNAc
# In short: as §1
# Gal3S6S(b1-4)GlcNAc6S = molecular target: Gal3S6S(b1-4)GlcNAc6S
# In short: as §1
# Gal6P(b1-4)GlcNAc = molecular target: Gal6P(b1-4)GlcNAc
# In short: as §1
# GalNAc(a1-3)Gal = molecular target: GalNAc(a1-3)Gal
# In short: as §1
# [19] = molecular target: GalNAc(b1-3)Gal(a1-4)Gal(b1-4)GlcNAc
# In short: as §1
# GalNAc3S(b1-4)GlcNAc = molecular target: GalNAc3S(b1-4)GlcNAc
# In short: as §1
# [20] = molecular target: Glc(a1-6)Glc(a1-6)Glc(a1-6)Glc
# In short: as §1
# Glc(b1-4)Glc = molecular target: Glc(b1-4)Glc
# In short: as §1
# GlcA(b1-3)GlcNAc = molecular target: GlcA(b1-3)GlcNAc
# In short: as §1
# [21] = molecular target: GlcNAc(b1-2)Man(a1-3)[GlcNAc(b1-2)Man(a1-6)]Man(b1-4)GlcNAc(b1-4)[Fuc(a1-6)]GlcNAc
# In short: as §1
# GlcNAc(b1-3)Fuc = molecular target: GlcNAc(b1-3)Fuc
# In short: as §1
# GlcNAc(b1-3)Gal = molecular target: GlcNAc(b1-3)Gal
# In short: as §1
# [22] = molecular target: GlcNAc(b1-3)Gal(b1-4)GlcNAc
# In short: as §1
# [23] = molecular target: GlcNAc(b1-3)Gal(b1-4)GlcNAc(b1-2)Man(a1-3)[GlcNAc(b1-3)Gal(b1-4)GlcNAc(b1-2)Man(a1-6)]Man(b1-4)GlcNAc(b1-4)[Fuc(a1-6)]GlcNAc
# In short: as §1
# [24] = molecular target: GlcNAc(b1-4)Gal(b1-4)GlcNAc
# In short: as §1
# GlcNAc(b1-4)GlcNAc = molecular target: GlcNAc(b1-4)GlcNAc
# In short: as §1
# [25] = molecular target: GlcNAc(b1-4)GlcNAc(b1-4)GlcNAc
# In short: as §1
# GlcNAc(b1-6)GalNAc = molecular target: GlcNAc(b1-6)GalNAc
# In short: as §1
# [26] = molecular target: GlcNAc6S(b1-3)Gal(b1-4)GlcNAc
# In short: as §1
# [27] = molecular target: Kdn(a2-3)Gal(b1-4)[Fuc(a1-3)]GlcNAc
# In short: as §1
# Man(a1-2)Man(a1-3)Man = molecular target: Man(a1-2)Man(a1-3)Man
# In short: as §1
# [28] = molecular target: Neu5Ac(a2-3)Gal(b1-3)GalNAc(b1-4)[Neu5Ac(a2-3)]Gal(b1-4)Glc
# In short: as §1
# [29] = molecular target: Neu5Ac(a2-3)Gal(b1-3)GlcNAc(b1-2)[Neu5Ac(a2-3)Gal(b1-3)GlcNAc(b1-4)]Man(a1-6)[Neu5Ac(a2-3)Gal(b1-3)GlcNAc(b1-2)Man(a1-3)]Man(b1-4)GlcNAc(b1-4)GlcNAc
# In short: as §1
# [30] = molecular target: Neu5Ac(a2-3)Gal(b1-3)GlcNAc6S
# In short: as §1
# Neu5Ac(a2-3)Gal(b1-4)Glc = molecular target: Neu5Ac(a2-3)Gal(b1-4)Glc
# In short: as §1
# [31] = molecular target: Neu5Ac(a2-3)Gal(b1-4)GlcNAc(b1-2)Man(a1-3)[Neu5Ac(a2-6)Gal(b1-4)GlcNAc(b1-2)Man(a1-6)]Man(b1-4)GlcNAc(b1-4)GlcNAc
# In short: as §1
# [32] = molecular target: Neu5Ac(a2-3)Gal(b1-4)GlcNAc(b1-3)Gal(b1-4)GlcNAc
# In short: as §1
# [33] = molecular target: Neu5Ac(a2-3)Gal(b1-4)[Fuc(a1-3)]GlcNAc(b1-3)Gal(b1-4)GlcNAc
# In short: as §1
# [34] = molecular target: Neu5Ac(a2-6)Gal(b1-4)GlcNAc(b1-2)Man(a1-6)Man(b1-4)GlcNAc(b1-4)GlcNAc
# In short: as §1
# [35] = molecular target: Neu5Ac(a2-6)Gal(b1-4)GlcNAc(b1-3)Gal(b1-4)GlcNAc(b1-3)GalNAc
# In short: as §1
# [36] = molecular target: Neu5Ac(a2-6)Gal(b1-4)GlcNAc(b1-6)[Gal(b1-3)GlcNAc(b1-3)]Gal(b1-4)Glc
# In short: as §1
binder,measurement,setting,value
OS9 (Arabidopsis thaliana) (protein) MRGSHHHHHHGMASMTGGQQMGRDLYDDDDKSRLQIFPAHLVGTFSRNNREPKYKIEFLPEDSPFHPGDNLESMVMLDKHGNRFLCYLPKEEKATSGWTSSQQNISTVMMETQQLVKLKTPDELLQPLSEKCLFRQEGWWSYEFCHQKYVRQLHVEDENKIVQEFFLGTFDPEATAAFNQTVSDASTDASQRYHSHVYTNGTTCDLTGSPAEVEVRFVCAETRAMVTSITELSTCKYALTVQCPTLCKHPLFQLEKPVSHTIHCNAIPVEEDATRNKEEQAVDESPKMIADS,glycan array binding signal (z-score),Fuc(a1-2)Gal,0.581
same,glycan array binding signal (z-score),[1],-0.131
same,glycan array binding signal (z-score),[2],-0.246
same,glycan array binding signal (z-score),Fuc(a1-2)Gal(b1-4)Glc,-0.732
same,glycan array binding signal (z-score),[3],-0.124
same,glycan array binding signal (z-score),[4],-0.237
same,glycan array binding signal (z-score),[5],1.25
same,glycan array binding signal (z-score),[6],-0.223
same,glycan array binding signal (z-score),[7],-0.739
same,glycan array binding signal (z-score),[8],2.49
same,glycan array binding signal (z-score),[9],3.48
same,glycan array binding signal (z-score),[10],0.043
same,glycan array binding signal (z-score),Fuc(a1-4)GlcNAc,2.18
same,glycan array binding signal (z-score),Gal(a1-3)Gal(b1-4)GlcNAc,-0.929
same,glycan array binding signal (z-score),[11],0.205
same,glycan array binding signal (z-score),[12],-0.456
same,glycan array binding signal (z-score),[13],-0.307
same,glycan array binding signal (z-score),[14],-0.686
same,glycan array binding signal (z-score),[15],-0.513
same,glycan array binding signal (z-score),[16],-0.35
same,glycan array binding signal (z-score),[17],-0.257
same,glycan array binding signal (z-score),[18],0.133
same,glycan array binding signal (z-score),Gal3S6S(b1-4)GlcNAc6S,3.98
same,glycan array binding signal (z-score),Gal6P(b1-4)GlcNAc,-0.208
same,glycan array binding signal (z-score),GalNAc(a1-3)Gal,1.39
same,glycan array binding signal (z-score),[19],2.17
same,glycan array binding signal (z-score),GalNAc3S(b1-4)GlcNAc,2.29
same,glycan array binding signal (z-score),[20],-1.12
same,glycan array binding signal (z-score),Glc(b1-4)Glc,2.1
same,glycan array binding signal (z-score),GlcA(b1-3)GlcNAc,1.54
same,glycan array binding signal (z-score),[21],0.257
same,glycan array binding signal (z-score),GlcNAc(b1-3)Fuc,0.403
same,glycan array binding signal (z-score),GlcNAc(b1-3)Gal,-0.422
same,glycan array binding signal (z-score),[22],-0.104
same,glycan array binding signal (z-score),[23],2.59
same,glycan array binding signal (z-score),[24],0.805
same,glycan array binding signal (z-score),GlcNAc(b1-4)GlcNAc,8.22
same,glycan array binding signal (z-score),[25],0.6
same,glycan array binding signal (z-score),GlcNAc(b1-6)GalNAc,-0.498
same,glycan array binding signal (z-score),[26],-0.224
same,glycan array binding signal (z-score),[27],0.82
same,glycan array binding signal (z-score),Man(a1-2)Man(a1-3)Man,0.874
same,glycan array binding signal (z-score),[28],-0.662
same,glycan array binding signal (z-score),[29],-1.14
same,glycan array binding signal (z-score),[30],-0.775
same,glycan array binding signal (z-score),Neu5Ac(a2-3)Gal(b1-4)Glc,2.08
same,glycan array binding signal (z-score),[31],-0.425
same,glycan array binding signal (z-score),[32],0.1
same,glycan array binding signal (z-score),[33],1.98
same,glycan array binding signal (z-score),[34],-0.225
same,glycan array binding signal (z-score),[35],0.709
same,glycan array binding signal (z-score),[36],-0.933
